{"source": "PubChem BioAssay (EPA / NIEHS)", "key": {"[1]": {"biological_target": "human Neurokinin, NK2 Receptor, TACR2 (gene 6865) (UniProt P21452)", "sequence (P21452 whole entry, looked up)": "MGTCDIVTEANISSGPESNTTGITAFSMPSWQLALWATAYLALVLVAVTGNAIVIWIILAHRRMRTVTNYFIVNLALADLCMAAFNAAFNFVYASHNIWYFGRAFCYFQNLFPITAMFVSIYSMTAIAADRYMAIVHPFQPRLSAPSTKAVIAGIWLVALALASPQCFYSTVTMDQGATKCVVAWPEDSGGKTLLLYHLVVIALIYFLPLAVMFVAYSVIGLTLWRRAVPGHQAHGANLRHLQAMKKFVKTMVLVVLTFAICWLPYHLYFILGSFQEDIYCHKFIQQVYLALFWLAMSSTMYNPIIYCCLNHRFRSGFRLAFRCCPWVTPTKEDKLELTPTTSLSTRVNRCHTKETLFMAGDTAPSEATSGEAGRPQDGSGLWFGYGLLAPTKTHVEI", "assay": "NVS_GPCR_hNK2: NovaScreen (NVS) G Protein-Coupled Receptor Assay for human Neurokinin, NK2 Receptor (AID 2283278)", "summary_of_the_method": "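Filter-based scintillation counting measured radioligand bound to receptor extracted from CHO cells, 4 hours after compound addition. Chemicals screened first at 25 uM in duplicate, with actives retested in concentration series relative to DMSO.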"}, "[2]": {"biological_target": "human Purinergic Receptor P2Y, P2RY1 (gene 5028) (UniProt P47900)", "sequence (P47900 whole entry, looked up)": "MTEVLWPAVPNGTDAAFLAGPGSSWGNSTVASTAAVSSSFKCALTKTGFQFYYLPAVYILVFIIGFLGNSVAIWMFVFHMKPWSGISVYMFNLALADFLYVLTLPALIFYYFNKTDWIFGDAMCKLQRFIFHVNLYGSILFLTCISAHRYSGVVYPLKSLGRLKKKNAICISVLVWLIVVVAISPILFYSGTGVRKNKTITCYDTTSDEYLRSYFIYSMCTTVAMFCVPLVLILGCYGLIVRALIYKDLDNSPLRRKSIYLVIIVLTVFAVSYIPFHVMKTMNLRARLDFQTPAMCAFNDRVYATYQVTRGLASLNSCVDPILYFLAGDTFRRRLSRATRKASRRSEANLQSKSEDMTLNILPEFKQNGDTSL", "assay": "NVS_GPCR_hPY2: NovaScreen (NVS) G Protein-Coupled Receptor Assay for human Purinergic Receptor P2Y (AID 2283281)", "summary_of_the_method": "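Filtration scintillation readout of radioligand displacement on U937 extract, measured 1 h post-dosing. Single 25 uM duplicate screen, then singleton concentration series to 50 uM for chemicals passing threshold; DMSO as baseline.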"}, "[3]": {"biological_target": "human Vasopressin 1A Receptor (V1A), AVPR1A (gene 552) (UniProt P37288)", "sequence (P37288 whole entry, looked up)": "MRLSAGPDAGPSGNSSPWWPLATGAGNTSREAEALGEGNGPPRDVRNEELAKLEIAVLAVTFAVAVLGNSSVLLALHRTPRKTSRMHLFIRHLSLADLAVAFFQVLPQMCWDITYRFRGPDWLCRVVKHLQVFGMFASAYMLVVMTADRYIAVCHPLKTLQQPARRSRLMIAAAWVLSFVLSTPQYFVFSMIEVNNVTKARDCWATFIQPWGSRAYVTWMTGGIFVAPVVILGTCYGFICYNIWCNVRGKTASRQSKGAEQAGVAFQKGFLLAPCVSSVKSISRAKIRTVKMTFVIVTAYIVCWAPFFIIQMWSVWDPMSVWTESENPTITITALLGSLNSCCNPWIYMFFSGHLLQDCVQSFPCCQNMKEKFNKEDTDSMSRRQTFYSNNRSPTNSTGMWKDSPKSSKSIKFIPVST", "assay": "NVS_GPCR_hV1A: NovaScreen (NVS) G Protein-Coupled Receptor Assay for human Vasopressin 1A Receptor (V1A) (AID 2283284)", "summary_of_the_method": "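Single-concentration duplicate screen at 25 uM, with concentration-response follow-up (top 50 uM) for actives. The assay measured displacement of a radioligand from human platelet-derived receptor after 1.5 h, detected by filtration and scintillation counting.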"}, "[4]": {"test_system": "guinea pig Atrionatriuretic Peptide Receptor A (ANPA), gene 100135578", "assay": "NVS_GPCR_gANPA: NovaScreen (NVS) G Protein-Coupled Receptor Assay for guinea pig Atrionatriuretic Peptide Receptor A (ANPA) (AID 2283291)", "summary_of_the_method": "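Displacement of specific radioligand from guinea pig cerebellum membranes was read by scintillation after 1 h. A duplicate single-point screen at 25 uM was followed by a concentration series up to 50 uM, analysed relative to DMSO.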"}, "[5]": {"biological_target": "human Neurotensin Receptor (NTS), NTSR1 (gene 4923) (UniProt P30989)", "assay": "NVS_GPCR_hNTS: NovaScreen (NVS) G Protein-Coupled Receptor Assay for human Neurotensin Receptor (NTS) (AID 2283279)", "summary_of_the_method": "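Compounds competed with a radiolabelled ligand for binding to CHO-derived human neurotensin receptor; bound signal counted after filtration, 1 h. Screened first at a single concentration of 25 uM in duplicate, then concentration series to 50 uM maximum for actives.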"}, "[6]": {"biological_target": "human Thromboxane A2 Receptor (TXA2), TBXA2R (gene 6915) (UniProt P21731)", "sequence (P21731 whole entry, looked up)": "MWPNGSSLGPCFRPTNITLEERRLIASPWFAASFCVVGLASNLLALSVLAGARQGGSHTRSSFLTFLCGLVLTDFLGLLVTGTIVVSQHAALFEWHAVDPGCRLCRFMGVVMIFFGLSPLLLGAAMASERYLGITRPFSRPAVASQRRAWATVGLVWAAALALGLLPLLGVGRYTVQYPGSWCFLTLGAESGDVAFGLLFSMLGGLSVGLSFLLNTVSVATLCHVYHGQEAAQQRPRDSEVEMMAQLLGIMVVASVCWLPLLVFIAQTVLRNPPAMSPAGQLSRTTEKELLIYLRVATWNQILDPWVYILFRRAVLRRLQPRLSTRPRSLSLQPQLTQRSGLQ", "assay": "NVS_GPCR_hTXA2: NovaScreen (NVS) G Protein-Coupled Receptor Assay for human Thromboxane A2 Receptor (TXA2) (AID 2283282)", "summary_of_the_method": "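Cell-free radioligand binding with human platelet-derived receptor; 1 h after dosing, filter-based scintillation counting, loss of signal vs DMSO. Primary screen in duplicate at 25 uM.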"}, "[7]": {"biological_target": "mouse Cholecystokinin, CCK1 Receptor (CCKA), Cckar (gene 12425) (UniProt O08786)", "sequence (O08786 whole entry, looked up)": "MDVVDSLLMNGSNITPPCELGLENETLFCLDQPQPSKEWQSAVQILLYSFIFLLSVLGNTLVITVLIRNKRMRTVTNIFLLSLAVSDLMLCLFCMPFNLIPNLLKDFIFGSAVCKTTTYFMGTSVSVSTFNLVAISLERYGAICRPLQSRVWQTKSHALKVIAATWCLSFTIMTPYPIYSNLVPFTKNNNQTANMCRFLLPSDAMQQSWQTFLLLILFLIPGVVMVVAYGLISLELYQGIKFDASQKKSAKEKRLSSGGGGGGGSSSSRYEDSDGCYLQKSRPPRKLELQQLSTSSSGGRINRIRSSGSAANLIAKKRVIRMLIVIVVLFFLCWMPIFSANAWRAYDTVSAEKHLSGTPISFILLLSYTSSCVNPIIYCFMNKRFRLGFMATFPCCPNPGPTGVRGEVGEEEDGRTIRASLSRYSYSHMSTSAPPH", "assay": "NVS_GPCR_mCCKAPeripheral: NovaScreen (NVS) G Protein-Coupled Receptor Assay for mouse Cholecystokinin, CCK1 Receptor (CCKA) (AID 2283285)", "summary_of_the_method": "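Chemicals were first screened in duplicate at 25 uM, with those meeting threshold (e.g., 30% inhibition) retested in singleton concentration series to 50 uM maximum. Binding of radioligand to mouse pancreatic membranes was read after 2 h by filtration and scintillation counting.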"}, "[8]": {"biological_target": "rat Serotonin, 5-Hydroxytryptamine Receptor 1 (5HT1), Non-Selective Binding, Htr1a (gene 24473) (UniProt P19327)", "assay": "NVS_GPCR_r5HT1_NonSelective: NovaScreen (NVS) G Protein-Coupled Receptor Assay for rat Serotonin, 5-Hydroxytryptamine Receptor 1 (5HT1), Non-Selective Binding (AID 2283286)", "summary_of_the_method": "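Binding of a radioligand to rat cortex membranes is read by filtration and scintillation counting after 1 h. Compounds were screened at 25 uM in duplicate. Actives were then titrated to a top of 50 uM. DMSO is the baseline.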"}, "[9]": {"test_system": "5-hydroxytryptamine receptor 2C (pig)", "assay": "NVS_GPCR_p5HT2C: NovaScreen (NVS) G Protein-Coupled Receptor Assay for pig Serotonin, 5-Hydroxytryptamine Receptor 2C (5HT2C) (AID 2283288)", "summary_of_the_method": "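Radioligand displacement on membranes from pig choroid plexus, detected by filter scintillation counting after 1 h. Tested first at a single 25 uM in duplicate, then in concentration-response for actives; DMSO served as baseline.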"}, "[10]": {"biological_target": "rat Adrenergic, Alpha 1, Non-selective Receptor (Adra1), Adra1a (gene 29412) (UniProt P43140)", "sequence (P43140 whole entry, looked up)": "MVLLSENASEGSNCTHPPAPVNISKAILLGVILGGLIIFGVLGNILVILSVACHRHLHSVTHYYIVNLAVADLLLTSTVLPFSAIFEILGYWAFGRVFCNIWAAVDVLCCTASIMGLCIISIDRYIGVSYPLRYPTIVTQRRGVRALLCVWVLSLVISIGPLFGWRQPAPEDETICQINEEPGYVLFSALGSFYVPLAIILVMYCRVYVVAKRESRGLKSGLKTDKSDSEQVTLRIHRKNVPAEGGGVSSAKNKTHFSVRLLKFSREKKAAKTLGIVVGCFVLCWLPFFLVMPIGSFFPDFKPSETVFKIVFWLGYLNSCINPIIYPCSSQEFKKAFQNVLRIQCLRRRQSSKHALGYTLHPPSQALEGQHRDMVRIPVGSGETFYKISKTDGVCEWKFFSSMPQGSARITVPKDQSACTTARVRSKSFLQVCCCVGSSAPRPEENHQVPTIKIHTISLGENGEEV", "assay": "NVS_GPCR_rAdra1_NonSelective: NovaScreen (NVS) G Protein-Coupled Receptor Assay for rat Adrenergic, Alpha 1, Non-selective Receptor (Adra1) (AID 2283289)", "summary_of_the_method": "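Chemicals first screened in duplicate at 25 uM, then actives tested in concentration series up to 50 uM. Binding measured as displacement of radioligand from rat forebrain membrane receptors, 1 h, filtration with scintillation readout; DMSO baseline.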"}, "[11]": {"biological_target": "mouse Cholecystokinin, CCK2 Receptor (CCKB), Cckbr (gene 12426) (UniProt P56481)", "sequence (P56481 whole entry, looked up)": "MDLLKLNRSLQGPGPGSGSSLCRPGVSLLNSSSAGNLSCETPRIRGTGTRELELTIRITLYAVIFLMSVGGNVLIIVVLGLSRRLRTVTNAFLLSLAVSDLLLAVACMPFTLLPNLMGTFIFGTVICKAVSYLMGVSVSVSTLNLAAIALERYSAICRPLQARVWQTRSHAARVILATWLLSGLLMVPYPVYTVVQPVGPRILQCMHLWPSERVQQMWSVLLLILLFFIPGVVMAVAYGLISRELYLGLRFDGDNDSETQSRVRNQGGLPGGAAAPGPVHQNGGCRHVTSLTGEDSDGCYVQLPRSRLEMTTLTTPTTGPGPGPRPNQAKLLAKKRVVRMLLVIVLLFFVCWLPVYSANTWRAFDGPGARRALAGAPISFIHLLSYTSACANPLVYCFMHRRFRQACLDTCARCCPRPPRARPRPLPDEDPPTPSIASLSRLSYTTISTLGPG", "assay": "NVS_GPCR_mCKKBCentral: NovaScreen (NVS) G Protein-Coupled Receptor Assay for mouse Cholecystokinin, CCK2 Receptor (CCKB) (AID 2283293)", "summary_of_the_method": "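Mouse forebrain membrane preparation incubated 2 h with chemical and radioligand; bound radioactivity counted after filtration. Single-concentration duplicate screen at 25 uM, then concentration series to 50 uM max for hits, DMSO as baseline.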"}, "[12]": {"biological_target": "guinea pig Bradykinin Receptor B2 (BK2), BDKRB2 (gene 100135486) (UniProt O70526)", "sequence (O70526 whole entry, looked up)": "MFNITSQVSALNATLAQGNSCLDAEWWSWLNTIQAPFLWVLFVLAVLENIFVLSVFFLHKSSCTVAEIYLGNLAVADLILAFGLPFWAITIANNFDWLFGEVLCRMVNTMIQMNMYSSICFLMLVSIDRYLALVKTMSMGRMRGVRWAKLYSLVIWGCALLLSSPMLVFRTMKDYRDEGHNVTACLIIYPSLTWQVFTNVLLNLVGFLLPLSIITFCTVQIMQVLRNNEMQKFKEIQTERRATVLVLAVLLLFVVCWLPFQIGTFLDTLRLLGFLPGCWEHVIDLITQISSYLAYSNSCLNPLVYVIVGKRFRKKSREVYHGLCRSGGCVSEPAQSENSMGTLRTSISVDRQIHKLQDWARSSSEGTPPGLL", "assay": "NVS_GPCR_gBK2: NovaScreen (NVS) G Protein-Coupled Receptor Assay for guinea pig Bradykinin Receptor B2 (BK2) (AID 2283292)", "summary_of_the_method": "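Guinea pig ileum membrane preparation incubated 1 h with radioligand and test chemical; bound counts measured after filtration. Primary duplicate screening at 25 uM, then singleton concentration series with a 50 uM top dose; DMSO as baseline.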"}, "[13]": {"biological_target": "human Muscarinic, M4 Receptor, CHRM4 (gene 1132) (UniProt P08173)", "assay": "NVS_GPCR_hM4: NovaScreen (NVS) G Protein-Coupled Receptor Assay for human Muscarinic, M4 Receptor (AID 2283274)", "summary_of_the_method": "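Filter-based scintillation counting of radioligand bound to CHO-expressed human M4 preparations after 1 h; loss of signal fitted versus DMSO. Initial duplicate testing at 25 uM, concentration-response follow-up for actives.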"}, "[14]": {"biological_target": "Muscarinic acetylcholine receptor M5 (Homo sapiens) (UniProt P08912)", "sequence (P08912 whole entry, looked up)": "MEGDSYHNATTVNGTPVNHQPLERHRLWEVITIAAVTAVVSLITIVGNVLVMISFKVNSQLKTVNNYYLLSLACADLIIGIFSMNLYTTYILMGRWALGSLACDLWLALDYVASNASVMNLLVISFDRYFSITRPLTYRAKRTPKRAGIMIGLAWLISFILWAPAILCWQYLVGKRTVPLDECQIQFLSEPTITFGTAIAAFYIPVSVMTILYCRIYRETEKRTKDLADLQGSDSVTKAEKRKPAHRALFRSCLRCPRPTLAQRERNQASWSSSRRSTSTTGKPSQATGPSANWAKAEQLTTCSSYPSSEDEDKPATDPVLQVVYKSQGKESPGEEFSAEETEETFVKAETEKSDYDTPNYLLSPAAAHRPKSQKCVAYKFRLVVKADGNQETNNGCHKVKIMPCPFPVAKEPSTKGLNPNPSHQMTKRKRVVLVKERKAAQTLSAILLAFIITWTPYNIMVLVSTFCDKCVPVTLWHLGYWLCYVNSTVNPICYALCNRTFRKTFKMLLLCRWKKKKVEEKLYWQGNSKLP", "assay": "NVS_GPCR_hM5: NovaScreen (NVS) G Protein-Coupled Receptor Assay for human Muscarinic, M5 Receptor (AID 2283275)", "summary_of_the_method": "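Chemicals passing a primary duplicate screen at 25 uM were run as singleton concentration series, maximum 50 uM. Displacement of a specific radioligand from CHO-extracted receptor was read by filter scintillation after 1 h, relative to DMSO.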"}, "[15]": {"biological_target": "human Opioid Receptor Delta 1 (Opiate D1), OPRD1 (gene 4985) (UniProt P41143)", "sequence (P41143 whole entry, looked up)": "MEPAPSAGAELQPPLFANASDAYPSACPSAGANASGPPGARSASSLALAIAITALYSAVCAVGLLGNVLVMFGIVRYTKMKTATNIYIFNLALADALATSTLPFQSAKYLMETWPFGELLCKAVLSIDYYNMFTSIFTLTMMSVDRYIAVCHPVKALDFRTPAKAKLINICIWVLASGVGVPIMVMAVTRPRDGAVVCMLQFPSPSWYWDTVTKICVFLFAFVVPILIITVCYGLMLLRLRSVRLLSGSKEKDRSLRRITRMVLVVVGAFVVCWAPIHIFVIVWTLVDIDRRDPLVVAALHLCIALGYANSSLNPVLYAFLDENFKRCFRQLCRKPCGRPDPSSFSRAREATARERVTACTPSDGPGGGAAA", "assay": "NVS_GPCR_hOpiate_D1: NovaScreen (NVS) G Protein-Coupled Receptor Assay for human Opioid Receptor Delta 1 (Opiate D1) (AID 2283280)", "summary_of_the_method": "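Membrane preparations from CHO cells bearing the human receptor were incubated 1 h with test chemical, and bound radioligand was counted after filtration. Actives from 25 uM duplicate screening were retested in concentration-response.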"}, "[16]": {"biological_target": "human Orphanin, Opioid Related Nociceptin Receptor 1 (ORL1), OPRL1 (gene 4987) (UniProt P41146)", "sequence (P41146 whole entry, looked up)": "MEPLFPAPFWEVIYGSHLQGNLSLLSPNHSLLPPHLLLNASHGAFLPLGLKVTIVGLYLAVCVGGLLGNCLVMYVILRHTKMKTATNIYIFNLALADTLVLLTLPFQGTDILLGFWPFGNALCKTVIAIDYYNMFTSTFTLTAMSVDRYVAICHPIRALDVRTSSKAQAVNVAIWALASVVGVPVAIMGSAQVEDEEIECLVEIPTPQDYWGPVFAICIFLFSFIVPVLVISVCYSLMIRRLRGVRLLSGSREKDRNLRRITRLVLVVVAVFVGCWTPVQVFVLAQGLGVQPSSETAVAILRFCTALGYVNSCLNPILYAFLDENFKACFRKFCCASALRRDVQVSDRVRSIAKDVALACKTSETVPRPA", "assay": "NVS_GPCR_hORL1: NovaScreen (NVS) G Protein-Coupled Receptor Assay for human Orphanin, Opioid Related Nociceptin Receptor 1 (ORL1) (AID 2283283)", "summary_of_the_method": "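Cell-free binding using HEK293-derived receptor protein: radioligand displacement measured by filter scintillation 1 hour after dosing. Primary testing at 25 uM in duplicate, followed by singleton concentration series up to 50 uM; DMSO served as negative control.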"}, "[17]": {"biological_target": "human Opioid Receptor Mu (Opiate Mu), OPRM1 (gene 4988) (UniProt P35372)", "sequence (P35372 whole entry, looked up)": "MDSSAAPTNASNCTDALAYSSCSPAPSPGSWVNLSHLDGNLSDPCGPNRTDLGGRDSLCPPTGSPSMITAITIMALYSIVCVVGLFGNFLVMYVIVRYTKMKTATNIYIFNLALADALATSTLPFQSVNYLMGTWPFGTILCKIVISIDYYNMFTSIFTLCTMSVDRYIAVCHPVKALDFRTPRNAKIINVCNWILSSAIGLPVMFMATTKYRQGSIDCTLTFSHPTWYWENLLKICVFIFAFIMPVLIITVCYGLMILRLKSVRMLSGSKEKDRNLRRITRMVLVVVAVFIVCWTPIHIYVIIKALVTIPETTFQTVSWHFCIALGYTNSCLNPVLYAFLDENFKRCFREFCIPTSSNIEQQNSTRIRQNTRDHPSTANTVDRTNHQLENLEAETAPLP", "assay": "NVS_GPCR_hOpiate_mu: NovaScreen (NVS) G Protein-Coupled Receptor Assay for human Opioid Receptor Mu (Opiate Mu) (AID 2283290);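 further: hits lower bound tracer signal versus DMSO meaning displacement of the ligand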", "summary_of_the_method": "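CHO-derived receptor protein, cell-free; radioligand displacement, filtration + scintillation counting, read at 2.5 h. DMSO = negative control/baseline. Primary: 25 uM single conc, duplicate; secondary: concentration series.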"}}, "note": "Records with an inconclusive call do not appear. Calls of active or inactive are those of the source. How the source made its calls: active means hit-call score of the fitted dose curve at least 0.9, where 1 is the maximum; inconclusive means response in the unintended direction; inactive means score below 0.9."}
{"compound": "Oc1c(Cl)c(Cl)c(Cl)c(Cl)c1Cl", "values": [{"measurement": "outcome", "setting": "[1]", "value": "inactive"}, {"measurement": "outcome", "setting": "[2]", "value": "inactive"}, {"measurement": "outcome", "setting": "[3]", "value": "inactive"}]}
{"compound": "CCCCCCCCCc1ccc(O)cc1", "values": [{"measurement": "outcome", "setting": "[2]", "value": "inactive"}]}
{"compound": "ClC1=C(Cl)[C@]2(Cl)[C@@H]3[C@H]4C[C@H]([C@@H]5O[C@H]45)[C@@H]3[C@@]1(Cl)C2(Cl)Cl", "values": [{"measurement": "outcome", "setting": "[4]", "value": "inactive"}]}
{"compound": "Cc1cc2c3c(c1)C(c1ccccc1)=N[C@@H](NC(=O)c1ccncc1)C(=O)N3CC2", "values": [{"measurement": "outcome", "setting": "[1]", "value": "inactive"}, {"measurement": "outcome", "setting": "[5]", "value": "inactive"}, {"measurement": "outcome", "setting": "[6]", "value": "inactive"}, {"measurement": "AC50", "setting": "[7]", "value": "19.9 µM (active)"}, {"measurement": "AC50", "setting": "[8]", "value": "6.17 µM (active)"}]}
{"compound": "N#Cc1ccc(N(CC(N)=O)CC(F)(F)F)cc1C(F)(F)F", "values": [{"measurement": "outcome", "setting": "[3]", "value": "inactive"}]}
{"compound": "COc1ccc(O)c(C(C)(C)C)c1", "values": [{"measurement": "AC50", "setting": "[9]", "value": "13.2 µM (active)"}, {"measurement": "outcome", "setting": "[10]", "value": "inactive"}, {"measurement": "outcome", "setting": "[11]", "value": "inactive"}]}
{"compound": "Cc1ccc(O)c(C)c1", "values": [{"measurement": "AC50", "setting": "[3]", "value": "0.12 µM (active)"}, {"measurement": "outcome", "setting": "[9]", "value": "inactive"}, {"measurement": "outcome", "setting": "[12]", "value": "inactive"}]}
{"compound": "Oc1ccc(C(c2ccc(O)cc2)(C(F)(F)F)C(F)(F)F)cc1", "values": [{"measurement": "AC50", "setting": "[13]", "value": "32.5 µM (active)"}, {"measurement": "AC50", "setting": "[14]", "value": "18.4 µM (active)"}, {"measurement": "AC50", "setting": "[15]", "value": "11.4 µM (active)"}, {"measurement": "AC50", "setting": "[16]", "value": "25 µM (active)"}, {"measurement": "AC50", "setting": "[9]", "value": "1.39 µM (active)"}, {"measurement": "AC50", "setting": "[10]", "value": "38.1 µM (active)"}, {"measurement": "AC50", "setting": "[17]", "value": "4.93 µM (active)"}]}
{"compound": "C[C@]12CCC(=O)C=C1CC[C@@H]1[C@@H]2CC[C@@]2(C)[C@H]1CC[C@]2(C)O", "values": [{"measurement": "outcome", "setting": "[15]", "value": "inactive"}, {"measurement": "outcome", "setting": "[17]", "value": "inactive"}]}
{"compound": "Cc1cc(O)ccc1Cl", "values": [{"measurement": "AC50", "setting": "[9]", "value": "9.65 µM (active)"}]}
{"compound": "Oc1ccc(Cl)cc1Cl", "values": [{"measurement": "outcome", "setting": "[9]", "value": "inactive"}]}
{"compound": "CC(C)C(=O)OCC(C)(C)C(OC(=O)C(C)C)C(C)C", "note": "(centres undefined)", "values": [{"measurement": "outcome", "setting": "[12]", "value": "inactive"}]}
{"compound": "O=C(O)C(F)(F)C(F)(F)C(F)(F)C(F)(F)C(F)(F)C(F)(F)C(F)(F)C(F)(F)F", "values": [{"measurement": "AC50", "setting": "[6]", "value": "6.2 µM (active)"}]}
{"compound": "Clc1ccc(C(c2ccccc2Cl)C(Cl)(Cl)Cl)cc1", "note": "(centres undefined)", "values": [{"measurement": "outcome", "setting": "[17]", "value": "inactive"}]}
{"compound": "CCOP(=S)(OCC)SCSC(C)(C)C", "values": [{"measurement": "outcome", "setting": "[2]", "value": "inactive"}, {"measurement": "outcome", "setting": "[9]", "value": "inactive"}]}
{"compound": "CC(C)(c1ccccc1)c1ccc(O)cc1", "values": [{"measurement": "outcome", "setting": "[14]", "value": "inactive"}, {"measurement": "AC50", "setting": "[1]", "value": "25 µM (active)"}, {"measurement": "AC50", "setting": "[7]", "value": "18.2 µM (active)"}, {"measurement": "AC50", "setting": "[9]", "value": "17.9 µM (active)"}, {"measurement": "AC50", "setting": "[17]", "value": "11.8 µM (active)"}, {"measurement": "AC50", "setting": "[11]", "value": "18.5 µM (active)"}]}
